Results filed as inconclusive are left out. Calls of active or inactive are those of the source. The call rests on the fitted dose curve; in most records, active means well fitted curve in the direction sought with a large enough effect in the repeat runs; inconclusive means weak or mixed curves; inactive means no such curve, though single readings can be large; an effect the other way counts as inactive or inconclusive.
How the values were obtained:
[1] = Caspase-3/7 induction in CHO-K1 cells by small molecules, qHTS assay (AID 1346980); settings: CHO-K1 caspase-3/7 induction, Caspase-Glo luminescence, 17 h; series mostly up to 92.4 µM; further: nearly all actives have a fitted effect of over 15% in size
Outline: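 Luminescent Caspase-Glo 3/7 read (30min, room temperature) quantified apoptosis induction. Cells were wild-type CHO-K1, treated with compound for 17hr at 37 C and 5% CO2.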

[2] = Caspase-3/7 induction in HepG2 cells by small molecules, qHTS cell viability counter screen (AID 1346981); settings: CellTiter-Fluor fluorescence, 17 h; series mostly up to 92.4 µM; further: nearly all actives have a fitted effect of over 30% in size; further: potency means the concentration at half of the fitted maximal effect
Outline: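 Counter screen for cytotoxicity: HepG2 exposed 16 hr to compounds, then CellTiter-Fluor viability signal (fluorescence, 1 hr reagent incubation).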

[3] = molecular target: Nuclear receptor subfamily 1 group I member 2 (Homo sapiens) (UniProt O75469); assay: Human pregnane X receptor (PXR) small molecule agonists, qHTS assay (AID 1346982); settings: PXR-Luc HepG2, CYP3A4 luciferase reporter, 24 h; series mostly up to 92.4 µM; further: nearly all actives have a fitted effect of over 35% in size; further: potency means the concentration at half of the fitted maximal effect
Outline: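 Luminescence (ONE-Glo, 30 min RT) after 24 hr compound exposure of PXR-Luc HepG2 cells; cells rested 5 hr post-plating in 5% charcoal-stripped FBS medium.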

[4] = molecular target: Cytochrome P450 2D6 (Homo sapiens) (UniProt P10635); assay: Cytochrome P450 Family 2 Subfamily D Member 6 (CYP2D6) small molecule antagonists: luciferase reporter qHTS assay (AID 1671196); settings: P450-Glo CYP2D6 enzyme assay, luciferin luminescence, 1 h; series mostly up to 115 µM; further: nearly all actives have a fitted effect of over 50% in size; further: potency means the concentration at half of the fitted maximal effect
Outline: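 Inhibition of CYP2D6 was gauged by loss of luminescence, since light produced tracks the luciferin generated from a proluciferin substrate. A 10 min room-temperature preincubation preceded 1 h NADPH-supported turnover.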

[5] = molecular target: Cytochrome P450 2C9 (Homo sapiens) (UniProt P11712); assay: Cytochrome P450 Family 2 Subfamily C Member 9 (CYP2C9) small molecule antagonists: luciferase reporter qHTS assay (AID 1671198); settings: P450-Glo CYP2C9 enzyme assay, luciferin luminescence; series mostly up to 115 µM; further: nearly all actives have a fitted effect of over 50% in size; further: potency means the concentration at half of the fitted maximal effect
Outline: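 Enzyme-substrate mix preincubated with compound 10 min at room temperature; reaction started with NADPH regeneration solution, 1 h 37C. Luminescent luciferin product read after 20 min detection reagent.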

[6] = molecular target: Voltage-gated inwardly rectifying potassium channel KCNH2 (Homo sapiens) (UniProt Q12809); assay: Human Ether-a-go-go-Related Gene (hERG) channel small molecule antagonists: fluorescence cell-based qHTS assay (AID 1671200); settings: hERG-U2OS cells, FluxOR thallium flux fluorescence; series mostly up to 76.8 µM; further: nearly all actives have a fitted effect of over 50% in size; further: potency means the concentration at half of the fitted maximal effect;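 on activity change, negative = inhibition: hERG-expressing U2OS cells given a thallium stimulus after FluxOR II dye loading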
Outline: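 Measured: Tl+ flux via fluorescence (480/540 nm) in hERG-expressing U2OS cells after 1 h dye loading at room temperature.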

[7] = molecular target: Cytochrome P450 3A4 (Homo sapiens) (UniProt P08684); assay: Cytochrome P450 Family 3 Subfamily A Member 4 (CYP3A4) small molecule antagonists: luciferase reporter qHTS assay (AID 1671201); settings: P450-Glo CYP3A4 enzyme, luciferin luminescence, 1 h; series mostly up to 115 µM; further: nearly all actives have a fitted effect of over 50% in size; further: potency means the concentration at half of the fitted maximal effect
Outline: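 Setup: enzyme-substrate mix, compound pin transfer, 10 min RT. Reaction: NADPH regeneration solution, 1 h RT. Readout: detection reagent stops turnover, luminescence measured after 20 min, expressed in relative luminescence units.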

[8] = molecular target: Cytochrome P450 2C19 (Homo sapiens) (UniProt P33261); assay: Cytochrome P450 Family 2 Subfamily C Member 19 (CYP2C19) small molecule antagonists: luciferase reporter qHTS assay (AID 1671197); settings: P450-Glo CYP2C19 enzyme, luciferin luminescence, 1 h; series mostly up to 115 µM; further: nearly all actives have a fitted effect of over 65% in size; further: potency means the concentration at half of the fitted maximal effect
Outline: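 Enzyme-substrate mix with proluciferin substrate (P450-Glo CYP2C19 system) preincubated with compounds 10 min at room temperature; NADPH regeneration solution added, 37C for 1 h; detection reagent stops reaction, luminescence read after 20 min. Ketoconazole positive control.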

[9] = molecular target: Cytochrome P450 1A2 (Homo sapiens) (UniProt P05177); assay: Cytochrome P450 Family 1 Subfamily A Member 2 (CYP1A2) small molecule antagonists: luciferase reporter qHTS assay (AID 1671199); settings: P450-Glo CYP1A2 enzyme, luciferin luminescence, 1 h; series mostly up to 115 µM; further: nearly all actives have a fitted effect of over 50% in size; further: potency means the concentration at half of the fitted maximal effect
Outline: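 Signal from luciferin formed by CYP1A2 from a proluciferin substrate is read as luminescence, expressed in relative luminescence units. Compounds sit with enzyme 10 min, NADPH-driven reaction runs 1 h, all at room temperature.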
On the % scale 0 is the no-effect control and ±100 the full control effect.

Chain of Voltage-gated inwardly rectifying potassium channel KCNH2 (Homo sapiens) (Q12809 whole entry, looked up): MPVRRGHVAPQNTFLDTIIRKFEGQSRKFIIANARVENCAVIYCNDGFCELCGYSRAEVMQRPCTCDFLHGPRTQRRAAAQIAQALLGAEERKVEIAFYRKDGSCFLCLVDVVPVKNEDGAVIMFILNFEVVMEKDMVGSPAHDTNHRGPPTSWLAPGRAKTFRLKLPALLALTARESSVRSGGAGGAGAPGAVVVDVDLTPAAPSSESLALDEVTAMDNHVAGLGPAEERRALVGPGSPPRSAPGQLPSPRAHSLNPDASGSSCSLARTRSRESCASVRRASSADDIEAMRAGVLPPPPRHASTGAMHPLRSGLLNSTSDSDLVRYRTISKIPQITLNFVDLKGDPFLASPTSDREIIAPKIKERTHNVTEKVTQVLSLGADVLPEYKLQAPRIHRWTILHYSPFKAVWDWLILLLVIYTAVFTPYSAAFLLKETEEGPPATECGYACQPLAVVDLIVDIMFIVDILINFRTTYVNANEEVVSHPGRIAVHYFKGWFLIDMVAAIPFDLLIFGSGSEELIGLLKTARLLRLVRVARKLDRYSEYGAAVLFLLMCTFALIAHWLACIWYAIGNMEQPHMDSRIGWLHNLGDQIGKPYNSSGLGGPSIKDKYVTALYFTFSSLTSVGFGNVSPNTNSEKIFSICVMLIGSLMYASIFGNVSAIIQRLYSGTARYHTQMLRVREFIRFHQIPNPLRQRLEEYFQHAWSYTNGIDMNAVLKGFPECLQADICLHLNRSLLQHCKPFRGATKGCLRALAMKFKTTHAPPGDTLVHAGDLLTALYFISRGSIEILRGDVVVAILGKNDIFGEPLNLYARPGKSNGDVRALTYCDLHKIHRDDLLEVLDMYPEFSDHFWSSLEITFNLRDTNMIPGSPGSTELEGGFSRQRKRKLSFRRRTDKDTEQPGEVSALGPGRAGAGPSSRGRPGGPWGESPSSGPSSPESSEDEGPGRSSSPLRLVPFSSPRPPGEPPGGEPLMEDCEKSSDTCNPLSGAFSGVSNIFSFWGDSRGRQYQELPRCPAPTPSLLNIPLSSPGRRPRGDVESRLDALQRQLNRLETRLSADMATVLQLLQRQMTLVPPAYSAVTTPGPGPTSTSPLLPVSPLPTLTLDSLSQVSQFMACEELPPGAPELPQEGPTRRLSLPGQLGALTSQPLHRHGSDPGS
Chain of Cytochrome P450 2C19 (Homo sapiens) (P33261 whole entry, looked up): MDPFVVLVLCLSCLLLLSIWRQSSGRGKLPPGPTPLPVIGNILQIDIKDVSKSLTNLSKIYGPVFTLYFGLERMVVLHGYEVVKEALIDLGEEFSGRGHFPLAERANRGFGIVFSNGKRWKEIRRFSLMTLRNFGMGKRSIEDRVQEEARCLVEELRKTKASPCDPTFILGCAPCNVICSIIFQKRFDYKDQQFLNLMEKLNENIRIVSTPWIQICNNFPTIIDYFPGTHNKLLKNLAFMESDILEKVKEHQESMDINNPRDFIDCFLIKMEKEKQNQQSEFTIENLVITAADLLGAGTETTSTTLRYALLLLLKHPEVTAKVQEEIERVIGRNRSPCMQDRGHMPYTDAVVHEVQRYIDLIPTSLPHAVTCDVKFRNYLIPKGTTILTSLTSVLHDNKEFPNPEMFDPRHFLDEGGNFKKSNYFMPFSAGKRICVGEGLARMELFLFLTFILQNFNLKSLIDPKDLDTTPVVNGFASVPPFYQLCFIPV
Chain of Cytochrome P450 2C9 (Homo sapiens) (P11712 whole entry, looked up): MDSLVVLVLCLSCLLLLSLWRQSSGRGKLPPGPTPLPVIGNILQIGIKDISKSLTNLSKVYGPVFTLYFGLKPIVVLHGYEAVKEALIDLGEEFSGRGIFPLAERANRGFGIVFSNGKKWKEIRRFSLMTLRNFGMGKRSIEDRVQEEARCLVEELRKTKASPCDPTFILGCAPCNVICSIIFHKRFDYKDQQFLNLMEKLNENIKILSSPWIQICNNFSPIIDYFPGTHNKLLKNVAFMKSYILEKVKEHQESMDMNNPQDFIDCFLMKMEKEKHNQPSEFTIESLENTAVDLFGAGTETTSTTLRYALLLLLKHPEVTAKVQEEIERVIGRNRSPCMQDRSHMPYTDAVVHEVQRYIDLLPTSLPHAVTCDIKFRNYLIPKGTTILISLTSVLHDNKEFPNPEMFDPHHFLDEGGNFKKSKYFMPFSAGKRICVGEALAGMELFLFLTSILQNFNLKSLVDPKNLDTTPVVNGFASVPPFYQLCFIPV
Chain of Cytochrome P450 1A2 (Homo sapiens) (P05177 whole entry, looked up): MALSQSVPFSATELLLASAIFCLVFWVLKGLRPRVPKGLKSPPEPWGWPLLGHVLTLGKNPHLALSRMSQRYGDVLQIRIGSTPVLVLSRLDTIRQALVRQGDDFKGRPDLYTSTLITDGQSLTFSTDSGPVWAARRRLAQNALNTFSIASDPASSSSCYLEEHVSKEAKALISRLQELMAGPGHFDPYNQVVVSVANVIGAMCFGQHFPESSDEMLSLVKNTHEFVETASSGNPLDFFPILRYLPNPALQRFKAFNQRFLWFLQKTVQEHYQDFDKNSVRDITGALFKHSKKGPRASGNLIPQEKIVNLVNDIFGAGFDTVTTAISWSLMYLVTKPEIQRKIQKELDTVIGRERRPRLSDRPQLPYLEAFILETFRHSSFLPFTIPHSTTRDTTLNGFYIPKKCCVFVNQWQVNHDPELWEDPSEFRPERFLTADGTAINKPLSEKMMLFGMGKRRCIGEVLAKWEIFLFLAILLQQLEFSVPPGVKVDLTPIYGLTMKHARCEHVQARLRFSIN
Chain of Nuclear receptor subfamily 1 group I member 2 (Homo sapiens) (O75469 whole entry, looked up): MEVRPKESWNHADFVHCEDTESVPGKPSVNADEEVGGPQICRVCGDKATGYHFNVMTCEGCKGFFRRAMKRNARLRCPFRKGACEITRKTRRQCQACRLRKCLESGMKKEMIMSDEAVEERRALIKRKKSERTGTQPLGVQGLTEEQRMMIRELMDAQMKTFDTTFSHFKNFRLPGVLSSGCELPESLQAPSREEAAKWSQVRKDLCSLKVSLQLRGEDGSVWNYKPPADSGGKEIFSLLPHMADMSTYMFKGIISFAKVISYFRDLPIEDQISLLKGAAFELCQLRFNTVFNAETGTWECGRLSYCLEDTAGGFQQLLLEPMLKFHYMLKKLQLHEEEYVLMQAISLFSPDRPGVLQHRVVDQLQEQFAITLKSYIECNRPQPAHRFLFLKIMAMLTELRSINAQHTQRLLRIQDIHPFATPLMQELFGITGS
Chain of Cytochrome P450 3A4 (Homo sapiens) (P08684 whole entry, looked up): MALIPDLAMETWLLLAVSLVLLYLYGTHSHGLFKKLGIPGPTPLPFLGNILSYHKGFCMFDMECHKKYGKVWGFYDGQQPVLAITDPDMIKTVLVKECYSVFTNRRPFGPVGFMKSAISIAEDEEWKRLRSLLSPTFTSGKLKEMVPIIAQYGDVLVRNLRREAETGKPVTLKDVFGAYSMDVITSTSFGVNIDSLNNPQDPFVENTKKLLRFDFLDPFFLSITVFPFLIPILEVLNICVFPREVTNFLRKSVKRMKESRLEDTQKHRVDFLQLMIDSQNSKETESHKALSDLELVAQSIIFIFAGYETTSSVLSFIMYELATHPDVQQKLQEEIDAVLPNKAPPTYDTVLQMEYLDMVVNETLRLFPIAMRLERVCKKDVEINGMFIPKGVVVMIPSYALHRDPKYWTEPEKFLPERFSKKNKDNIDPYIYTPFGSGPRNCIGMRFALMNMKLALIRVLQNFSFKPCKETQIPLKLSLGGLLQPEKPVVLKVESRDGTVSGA
Chain of Cytochrome P450 2D6 (Homo sapiens) (P10635 whole entry, looked up): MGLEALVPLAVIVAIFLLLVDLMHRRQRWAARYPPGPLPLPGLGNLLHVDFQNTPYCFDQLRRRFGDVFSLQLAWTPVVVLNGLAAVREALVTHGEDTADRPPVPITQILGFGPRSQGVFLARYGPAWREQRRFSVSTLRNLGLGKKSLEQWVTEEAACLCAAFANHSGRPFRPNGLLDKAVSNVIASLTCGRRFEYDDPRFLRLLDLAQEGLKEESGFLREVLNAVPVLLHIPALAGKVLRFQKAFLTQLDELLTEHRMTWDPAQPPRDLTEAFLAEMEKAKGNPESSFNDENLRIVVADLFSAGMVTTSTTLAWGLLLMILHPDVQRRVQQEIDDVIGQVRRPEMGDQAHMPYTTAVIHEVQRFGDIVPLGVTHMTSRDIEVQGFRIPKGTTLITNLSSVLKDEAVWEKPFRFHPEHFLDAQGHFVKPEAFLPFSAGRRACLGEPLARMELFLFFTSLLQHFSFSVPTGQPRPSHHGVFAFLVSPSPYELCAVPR

O=C(CCCCCCCCc1cccnc1)N1CCC(C=C(c2ccccc2)c2ccccc2)CC1
inactive: Potency [1] | Potency [2] | Potency [4]
active: Potency [3] 5.45 µM | Potency [5] 0.633 µM | Potency [6] 6.92 µM | Potency [7] 0.399 µM

COC(=O)c1ccc([N+](=O)[O-])cc1
inactive: Potency [1] | Potency [2] | Potency [3] | Potency [4] | Potency [8] | Potency [5] | Potency [6] | Potency [7]
active: Potency [9] 17.8 µM

CC(c1cc(C(C)(C)C)cc(C(C)(C)C)c1O)c1cc(C(C)(C)C)cc(C(C)(C)C)c1O
inactive: Potency [1] | Potency [2] | Potency [3] | Potency [4] | Potency [9] | Potency [6]
active: Potency [8] 31.7 µM

O=C1C=CC(=O)N1c1cccc(N2C(=O)C=CC2=O)c1
active: Potency [2] 61.1 µM | Potency [4] 71 µM | Potency [8] 7.1 µM | Potency [5] 6.33 µM | Potency [9] 15.9 µM
inactive: Potency [1] | Potency [3] | Potency [7]

Nc1cc([N+](=O)[O-])cc(Cl)c1O
inactive: Potency [1] | Potency [3] | Potency [4] | Potency [6]
active: Potency [2] 61.1 µM | Potency [8] 79.6 µM | Potency [5] 39.9 µM

CCc1c(C)cc(N)c(CC)c1N
inactive: Potency [1] | Potency [2] | Potency [6]
active: Potency [3] 24.3 µM | Potency [4] 4.48 µM | Potency [5] 28.3 µM | Potency [9] 20 µM | Potency [7] 15.9 µM

C=C[Si](C)(C)Cl
inactive: caspase-3/7 activation [1] 0.183% [at 8.39 µM] | activity change, negative = cytotoxicity [2] -0.712% [at 8.39 µM] | activation [3] 4.97% [at 8.39 µM] | activity change, negative = inhibition [4] 0.847% [at 10.5 µM] | activity change, negative = inhibition [8] -15.5% [at 10.5 µM] | activity change, negative = inhibition [5] -1.65% [at 10.5 µM] | activity change, negative = inhibition [9] -9.04% [at 10.5 µM] | activity change, negative = inhibition [6] -2.91% [at 6.97 µM] | activity change, negative = inhibition [7] 0.89% [at 10.5 µM]

Nc1ccc(F)c([N+](=O)[O-])c1
inactive: Potency [1] | Potency [2] | Potency [3] | Potency [4] | Potency [6] | Potency [7]
active: Potency [8] 89.4 µM

CCCCCCCCCCCCN1CCCC1=O
active: Potency [2] 61.1 µM | Potency [3] 27.3 µM | Potency [5] 31.7 µM | Potency [9] 28.3 µM
inactive: Potency [1] | Potency [4] | Potency [6] | Potency [7]

CCC(=O)OC/C=C(\C)CCC=C(C)C
inactive: Potency [1] | Potency [2] | Potency [3] | Potency [4] | Potency [5] | Potency [6] | Potency [7]

C=C(C)C1CCC(C)CC1O (stereo unspecified)
inactive: Potency [1] | Potency [2] | Potency [3] | Potency [4] | Potency [5] | Potency [9] | Potency [6] | Potency [7]

Oc1ccc(Cl)cc1C1CCCC1
inactive: Potency [1] | Potency [2] | Potency [4] | Potency [6] | Potency [7]
active: Potency [3] 68.6 µM | Potency [5] 28.3 µM | Potency [9] 22.4 µM

O=c1cc[nH]cc1
inactive: Potency [1] | Potency [2] | Potency [3] | Potency [4] | Potency [8] | Potency [5] | Potency [6] | Potency [7]

C/C(=N\[Si](C)(C)C)O[Si](C)(C)C
inactive: Potency [1] | Potency [2] | Potency [3] | Potency [4] | Potency [5] | Potency [6] | Potency [7]

COc1cc(C(C)C)ccc1C
inactive: caspase-3/7 activation [1] -1.8% [at 19 µM] | activity change, negative = cytotoxicity [2] -0.801% [at 19 µM] | activation [3] -14.1% [at 19 µM] | activity change, negative = inhibition [4] -6.69% [at 23.6 µM] | activity change, negative = inhibition [5] -6.13% [at 23.6 µM] | activity change, negative = inhibition [9] -17.4% [at 23.6 µM] | activity change, negative = inhibition [6] -1.11% [at 15.8 µM] | activity change, negative = inhibition [7] -0.0855% [at 23.6 µM]

CCOC(=O)C1=NN(c2ccc(Cl)cc2Cl)C(C)(C(=O)OCC)C1 (stereo unspecified)
inactive: Potency [1] | Potency [2]
active: Potency [3] 54.5 µM | Potency [4] 39.9 µM | Potency [8] 2.52 µM | Potency [5] 7.1 µM | Potency [6] 43.6 µM | Potency [7] 35.6 µM

C=Cc1ccncc1
inactive: Potency [1] | Potency [2] | Potency [3] | Potency [4] | Potency [8] | Potency [5] | Potency [6] | Potency [7]

CCCCCCCCCCCCS(=O)(=O)Cl
inactive: caspase-3/7 activation [1] -1.07% [at 19 µM] | activity change, negative = cytotoxicity [2] 3.84% [at 19 µM] | activation [3] 2.36% [at 19 µM] | activity change, negative = inhibition [4] -14.2% [at 23.6 µM] | activity change, negative = inhibition [5] -14.1% [at 23.6 µM] | activity change, negative = inhibition [9] 5.89% [at 23.6 µM] | activity change, negative = inhibition [6] 1.06% [at 15.8 µM] | activity change, negative = inhibition [7] -1.36% [at 23.6 µM]

O=C1CCCCCCCCCCCCCC1
inactive: Potency [1] | Potency [2] | Potency [3] | Potency [4] | Potency [5] | Potency [9]
active: Potency [7] 35.6 µM

CCOC(=O)OC(=O)OCC
inactive: Potency [1] | Potency [2] | Potency [3] | Potency [4] | Potency [8] | Potency [5] | Potency [9] | Potency [6] | Potency [7]
